In PubChem BioAssay AID1159580 (chemical genetic matrix, 2015):
Among all 5,500 compounds or so, about 2,000 (36%) were called active. About 18% were inconclusive and are not listed. Cut-off read from the data, not from the text of the source: active = normalized growth mostly below about 0.91 (no sharp cut-off); inconclusive = no clear call, values can overlap the other calls; inactive = mostly above about 0.92. This is one part of the list.

Test: chemical genetic growth profiling, strain panel (AID 1159580);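 note: tested at 20 µM; growth read once vehicle control cultures reached saturation at 30 °C; 1 = growth at the plate median or of vehicle wells; lower values mean less growth of the strain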
Conditions: S. cerevisiae deletion strains, growth OD

Measured: normalized growth

O=C(O)CP(=O)(O)O
inactive: locus YAL040C, strain CLN3, hits give low values 1 | locus YCL061C, strain MRC1 (second series), hits give low values 1 | locus YDR363W, strain ESC2, hits give low values 1.01 | locus YER002W, strain NOP16, hits give low values 1.01 | locus YGR229C, strain SMI1, hits give low values 1.02 | locus YNL175C, strain NOP13, hits give low values 1.02 | locus YNL197C, strain WHI3, hits give low values 1.01 | locus YNL224C, strain SQS1, hits give low values 0.993 | locus YNL322C, strain KRE1, hits give low values 1.01 | locus YOR083W, strain WHI5 (second series), hits give low values 1.01
